Laboratory results published in PubChem BioAssay (EPA / NIEHS).
Activity calls are given as the source filed them. Rule for the calls: active = hit-call score of the fitted dose curve at least 0.9, where 1 is the maximum; inactive = score below 0.9.

Tests used:
Settings in all cases: mRNA level, 48 h; actives raise or lower the signal
[1] = read-out: Early growth response protein 1 (EGR1) transcription factor, EGR1 (gene 1958); assay: LTEA_HepaRG_EGR1: Life Technologies and Expression Analysis (LTEA) Assay for Early growth response protein 1 (EGR1) transcription factor using HepaRG (AID 2283490)
In short: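 Differentiated HepaRG cells in serum-free induction medium exposed 48 hours, duplicate, to 8 half-log concentrations up to 100 uM in 0.5% DMSO. EGR1 mRNA measured by TaqMan qRT-PCR, normalized to ACTB, GAPDH, POLR2A; bidirectional fit versus DMSO.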

[2] = read-out: Ezrin (EZR), EZR (gene 7430); assay: LTEA_HepaRG_EZR: Life Technologies and Expression Analysis (LTEA) Assay for Ezrin (EZR) using HepaRG (AID 2283491)
In short: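 EZR transcript levels came from Fluidigm qRT-PCR and were normalized to three housekeeping genes after 48 h chemical exposure of HepaRG cells. Dosing used an 8-point half-log series with a 100 uM top concentration in 0.5% DMSO, tested in duplicate; both directions were fitted versus vehicle.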

[3] = read-out: Cytochrome P450 3A7 (Homo sapiens) (UniProt P24462); assay: LTEA_HepaRG_CYP3A7: Life Technologies and Expression Analysis (LTEA) Assay for CYP3A7 using HepaRG (AID 2283492)
In short: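 CYP3A7 transcript levels were read by TaqMan qRT-PCR on Fluidigm arrays after 48 h chemical exposure of human HepaRG cells, with housekeeping-gene normalisation. Eight half-log concentrations up to 100 uM in 0.5% DMSO were tested in duplicate.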

[4] = read-out: CYP3A5 (gene 1577); assay: LTEA_HepaRG_CYP3A5: Life Technologies and Expression Analysis (LTEA) Assay for CYP3A5 using HepaRG (AID 2283493)
In short: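 mRNA induction or loss of CYP3A5 assessed in HepaRG after 48 h dosing, 100 uM top concentration, duplicate wells; TaqMan qRT-PCR with ACTB, GAPDH, POLR2A normalization; 0.5% DMSO as negative control.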

[5] = read-out: Fatty Acid-Binding Protein 1 (FABP1), FABP1 (gene 2168); assay: LTEA_HepaRG_FABP1: Life Technologies and Expression Analysis (LTEA) Assay for Fatty Acid-Binding Protein 1 (FABP1) using HepaRG (AID 2283494)
In short: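 Differentiated human HepaRG cells exposed 48 h in serum-free induction medium to eight half-log concentrations up to 100 uM (0.5% DMSO), duplicate. FABP1 mRNA by qRT-PCR, normalised to ACTB, GAPDH, POLR2A; bidirectional fitting against DMSO.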

[6] = read-out: Cytochrome P450 4A22 (Homo sapiens) (UniProt Q5TCH4); assay: LTEA_HepaRG_CYP4A22: Life Technologies and Expression Analysis (LTEA) Assay for Cytochrome P450 4A22 (CYP4A22) using HepaRG (AID 2283495)
In short: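 HepaRG, 48 h post-plating -> serum-free induction medium; dosed 48 h, duplicate, 8 conc. (100 uM top, half-log), 0.5% DMSO. Readout: CYP4A22 mRNA by qRT-PCR, ACTB/GAPDH/POLR2A normalization; gain/loss fit relative to DMSO.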

[7] = read-out: Cytochrome P450 7A1 (Homo sapiens) (UniProt P22680); assay: LTEA_HepaRG_CYP7A1: Life Technologies and Expression Analysis (LTEA) Assay for Cytochrome P450 7A1 (CYP7A1) using HepaRG (AID 2283496)
In short: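 Gene expression endpoint in human HepaRG liver cells treated for 48 h with test chemicals (up to 100 uM, 0.5% DMSO). Values come from bidirectional concentration-response fitting versus DMSO.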

[8] = read-out: Glutathione S-Transferase (GSTA2), GSTA2 (gene 2939); assay: LTEA_HepaRG_GSTA2: Life Technologies and Expression Analysis (LTEA) Assay for Glutathione S-Transferase (GSTA2) using HepaRG (AID 2283497)
In short: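 Differentiated human HepaRG cells were exposed in duplicate for 48 h in serum-free induction medium, 8 points from 100 uM top in half-log steps, 0.5% DMSO. GSTA2 mRNA was measured by TaqMan qRT-PCR, normalized to ACTB, GAPDH and POLR2A; bidirectional fit versus DMSO.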

[9] = read-out: Glutamate-cysteine ligase catalytic (GCLC), GCLC (gene 2729); assay: LTEA_HepaRG_GCLC: Life Technologies and Expression Analysis (LTEA) Assay for Glutamate-cysteine ligase catalytic (GCLC) using HepaRG (AID 2283498)
In short: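 Differentiated HepaRG cells exposed 48 h in serum-free induction medium, eight-point half-log series topping at 100 uM in 0.5% DMSO, duplicates. GCLC mRNA by qRT-PCR normalized to ACTB, GAPDH and POLR2A, fitted bidirectionally versus DMSO.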

[10] = read-out: growth arrest and DNA damage 45 (GADD45G), GADD45G (gene 10912); assay: LTEA_HepaRG_GADD45G: Life Technologies and Expression Analysis (LTEA) Assay for growth arrest and DNA damage 45 (GADD45G) using HepaRG (AID 2283499)
In short: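 HepaRG, 48 h exposure, top 100 uM, half-log 8-point series, 0.5% DMSO vehicle, duplicates. Readout: GADD45G transcript by qRT-PCR (Fluidigm array), housekeeping-normalised (ACTB/GAPDH/POLR2A). Bidirectional curve fit vs DMSO baseline.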

[11] = read-out: Glutamate-cysteine ligase regulatory (GCLM), GCLM (gene 2730); assay: LTEA_HepaRG_GCLM: Life Technologies and Expression Analysis (LTEA) Assay for Glutamate-cysteine ligase regulatory (GCLM) using HepaRG (AID 2283500)
In short: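 Human liver HepaRG cultures receive test chemicals for 48 hours at up to 100 uM in 0.5% DMSO. GCLM expression is measured by qRT-PCR and analysed for increases or decreases against vehicle.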

[12] = read-out: Glutathione S-transferase M3 (GSTM3), GSTM3 (gene 2947); assay: LTEA_HepaRG_GSTM3: Life Technologies and Expression Analysis (LTEA) Assay for Glutathione S-transferase M3 (GSTM3) using HepaRG (AID 2283501)
In short: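 qRT-PCR read-out of GSTM3 transcript, normalized to three housekeeping genes, from human HepaRG cells after 48 h chemical exposure. Eight-point half-log series, top 100 uM, 0.5% DMSO vehicle; gain or loss fitted relative to DMSO baseline.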

[13] = read-out: Heat shock 70 kDa protein 1 (HSPA1A), gene 3303; assay: LTEA_HepaRG_HSPA1A: Life Technologies and Expression Analysis (LTEA) Assay for Heat shock 70 kDa protein 1 (HSPA1A) using HepaRG (AID 2283502)
In short: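 HSPA1A induction in human HepaRG liver cells is measured after 48 h of chemical treatment (100 uM maximum, 0.5% DMSO vehicle). Expression comes from qRT-PCR normalized to endogenous controls.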

[14] = read-out: Hypoxia-inducible factor 1-alpha (Homo sapiens) (UniProt Q16665); assay: LTEA_HepaRG_HIF1A: Life Technologies and Expression Analysis (LTEA) Assay for Hypoxia-inducible factor 1 (HIF1A) Trancription factor using HepaRG (AID 2283503)
In short: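 HepaRG, 48 h exposure, 8-pt half-log series from 100 uM, 0.5% DMSO vehicle, duplicates. Readout: HIF1A transcript by qRT-PCR (Fluidigm array), housekeeping-normalised. Bidirectional curve fit vs DMSO baseline.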

[15] = read-out: Insulin Like Growth Factor 1 (IGF1), IGF1 (gene 3479); assay: LTEA_HepaRG_IGF1: Life Technologies and Expression Analysis (LTEA) Assay for Insulin Like Growth Factor 1 (IGF1) using HepaRG (AID 2283506)
In short: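 Using human HepaRG liver cells, IGF1 transcript induction or suppression is measured 48 h after dosing across eight concentrations capped at 100 uM. Values derive from bidirectional concentration-response fitting with DMSO as baseline.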

[16] = read-out: Intercellular Adhesion Molecule 1 (ICAM1), ICAM1 (gene 3383); assay: LTEA_HepaRG_ICAM1: Life Technologies and Expression Analysis (LTEA) Assay for Intercellular Adhesion Molecule 1 (ICAM1) using HepaRG (AID 2283507)
In short: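 HepaRG, 48 h exposure, 8-pt half-log series from 100 uM, 0.5% DMSO vehicle, duplicates. Readout: TaqMan qRT-PCR mRNA, housekeeping-normalized (ACTB/GAPDH/POLR2A). Bidirectional curve fit vs DMSO baseline.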

[17] = read-out: Insulin-like growth factor-binding protein 1 (IGFBP1), IGFBP1 (gene 3484); assay: LTEA_HepaRG_IGFBP1: Life Technologies and Expression Analysis (LTEA) Assay for Insulin-like growth factor-binding protein 1 (IGFBP1) using HepaRG (AID 2283508)
In short: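 qRT-PCR mRNA read-out (TaqMan, Fluidigm array), normalised to three housekeeping genes; HepaRG cells, 48 h exposure, 8-pt half-log series from 100 uM, 0.5% DMSO vehicle; bidirectional curve fit vs DMSO baseline.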

[18] = read-out: Interleukin 6 (IL6), IL6 (gene 3569); assay: LTEA_HepaRG_IL6: Life Technologies and Expression Analysis (LTEA) Assay for Interleukin 6 (IL6) using HepaRG (AID 2283509)
In short: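 HepaRG cells exposed in duplicate for 48 h to eight half-log concentrations, top 100 uM, in 0.5% DMSO serum-free induction medium. mRNA measured by qRT-PCR, normalized to ACTB, GAPDH and POLR2A. Bidirectional fit versus DMSO.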

[19] = read-out: 3-Hydroxy-3-Methylglutaryl-CoA Synthase 2 (HMGCS2), HMGCS2 (gene 3158); assay: LTEA_HepaRG_HMGCS2: Life Technologies and Expression Analysis (LTEA) Assay for 3-Hydroxy-3-Methylglutaryl-CoA Synthase 2 (HMGCS2) using HepaRG (AID 2283504)
In short: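 qRT-PCR read-out of HMGCS2 transcript, normalised to three housekeeping genes, in HepaRG cells after 48 h chemical exposure. Eight-point curves from 100 uM, half-log dilutions, 0.5% DMSO vehicle; gain or loss fitted relative to DMSO baseline.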

[20] = read-out: HGF (gene 3082); assay: LTEA_HepaRG_HGF: Life Technologies and Expression Analysis (LTEA) Assay for Hepatocyte Growth Facto (HGF) using HepaRG (AID 2283505)
In short: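 HepaRG, 48 h dosing, 8-pt half-log series from 100 uM in 0.5% DMSO, duplicates. Readout: TaqMan qRT-PCR of HGF mRNA, housekeeping-normalized; bidirectional curve fit vs DMSO baseline.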

Measured: outcome

Hypoxia-inducible factor 1-alpha (Homo sapiens), sequence (Q16665 whole entry, looked up): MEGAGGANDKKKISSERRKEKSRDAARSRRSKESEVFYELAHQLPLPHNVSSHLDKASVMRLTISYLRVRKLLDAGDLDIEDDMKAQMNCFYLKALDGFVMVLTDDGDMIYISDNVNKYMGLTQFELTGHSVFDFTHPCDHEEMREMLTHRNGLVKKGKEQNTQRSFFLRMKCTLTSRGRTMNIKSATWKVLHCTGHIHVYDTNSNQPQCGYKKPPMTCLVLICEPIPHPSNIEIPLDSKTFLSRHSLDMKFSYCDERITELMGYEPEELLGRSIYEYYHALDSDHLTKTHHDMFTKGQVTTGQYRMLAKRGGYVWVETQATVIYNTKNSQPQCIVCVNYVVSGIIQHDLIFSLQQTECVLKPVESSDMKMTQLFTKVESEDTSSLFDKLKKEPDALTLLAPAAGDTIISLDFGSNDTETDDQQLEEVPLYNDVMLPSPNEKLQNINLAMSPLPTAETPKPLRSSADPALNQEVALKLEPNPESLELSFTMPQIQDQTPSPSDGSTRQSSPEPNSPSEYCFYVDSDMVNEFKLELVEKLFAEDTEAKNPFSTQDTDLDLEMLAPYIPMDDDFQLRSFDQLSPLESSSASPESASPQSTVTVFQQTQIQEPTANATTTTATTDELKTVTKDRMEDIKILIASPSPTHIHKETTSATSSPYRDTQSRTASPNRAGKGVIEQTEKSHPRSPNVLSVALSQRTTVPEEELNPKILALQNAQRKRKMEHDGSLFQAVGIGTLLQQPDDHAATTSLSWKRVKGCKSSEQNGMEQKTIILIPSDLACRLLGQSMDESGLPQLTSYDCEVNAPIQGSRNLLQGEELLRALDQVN
Cytochrome P450 3A7 (Homo sapiens), sequence (P24462 whole entry, looked up): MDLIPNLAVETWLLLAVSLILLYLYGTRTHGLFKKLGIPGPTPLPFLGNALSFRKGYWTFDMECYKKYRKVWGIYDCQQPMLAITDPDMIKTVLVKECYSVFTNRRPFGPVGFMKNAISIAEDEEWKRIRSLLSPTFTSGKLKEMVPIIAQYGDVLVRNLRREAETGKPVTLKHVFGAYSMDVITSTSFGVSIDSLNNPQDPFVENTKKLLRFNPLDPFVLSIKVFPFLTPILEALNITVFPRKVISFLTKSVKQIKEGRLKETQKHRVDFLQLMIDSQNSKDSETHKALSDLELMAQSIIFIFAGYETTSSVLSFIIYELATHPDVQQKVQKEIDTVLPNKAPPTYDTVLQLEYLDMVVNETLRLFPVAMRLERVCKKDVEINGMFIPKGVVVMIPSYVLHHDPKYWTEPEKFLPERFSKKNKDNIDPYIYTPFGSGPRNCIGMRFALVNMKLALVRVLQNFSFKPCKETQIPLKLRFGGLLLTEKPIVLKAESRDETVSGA

O=C(O)c1cccnc1
not listed: [19] | [20]
inactive: all other assays above

CCCC(=O)O
not listed: [12] | [15]
inactive: all other assays above

CC(C)COC(=O)CCCCC(=O)OCC(C)C
not listed: [15]
inactive: all other assays above

CN(C)CCCN(C)CCCN(C)C
not listed: [11] | [15]
inactive: all other assays above

O=C1CCCCC1
not listed: [11] | [15]
inactive: all other assays above

O=C(O)CC(O)(CC(=O)O)C(=O)O
not listed: [11]
inactive: all other assays above

CCCCCCCC(=O)OC
not listed: [11]
inactive: all other assays above

Cc1occc(=O)c1O
not listed: [12] | [14] | [15]
inactive: all other assays above

C=CCc1ccc(OC)c(OC)c1
not listed: [12]
inactive: all other assays above

CC(=O)OC1CC(C)OC(C)O1 (stereo not drawn)
not listed: [11]
inactive: all other assays above

COC(=O)CCCC(=O)OC
not listed: [11] | [15]
inactive: all other assays above

OCC(O)CO
not listed: [12] | [15]
inactive: all other assays above

C/C=C/c1ccc(OC)cc1
not listed: [12] | [19]
inactive: all other assays above

C=CCCCCCCCCCCCC
inactive: all assays above
